Experimental data taken from PubChem BioAssay (Tox21).
Inconclusive results are not listed. Activity calls are given as the source filed them. Unless noted, the call rests on the fitted dose curve; in most records, active means well fitted curve in the direction sought with a large enough effect in the repeat runs; inconclusive means weak or mixed curves; inactive means no such curve, though single readings can be large; an effect the other way counts as inactive or inconclusive.

Experiments:
[1] = qHTS assay to identify aromatase inhibitors - cell viability counter screen (AID 743084);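 further: cells stimulated with testosterone during compound exposure; nearly all actives have a fitted effect of over 55% in size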
[2] = molecular target: Aryl hydrocarbon receptor (Homo sapiens) (UniProt P35869); assay: qHTS assay to identify small molecule that activate the aryl hydrocarbon receptor (AhR) signaling pathway (AID 743085);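 further: HG2L7.5c1 human HepG2 liver cells with stably integrated DRE-driven firefly reporter; series mostly up to about 70 µM; nearly all actives have a fitted effect of over 15% in size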
Method in brief: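 HepG2 cells (HG2L7.5c1) stably carrying a firefly luciferase reporter driven by 20 dioxin responsive elements were exposed to compound for 24 h at 37C after a 5 h settling period; luminescence rise (ONE-Glo) indicated activation.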

[3] = molecular target: Peroxisome proliferator-activated receptor gamma (Homo sapiens) (UniProt P37231); assay: qHTS assay to identify small molecule agonists of the peroxisome proliferator-activated receptor gamma (PPARg) signaling pathway (AID 743094; active means well fitted activation curve with a large enough effect in the signal ratio in the repeat runs, not every such curve was filed as active; the % refers to the signal ratio)
Method in brief: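 Beta-lactamase FRET fluorescence was the read-out after a 1 h room-temperature substrate step, following 17 h compound treatment at 37C of HEK293H cells expressing a UAS-driven bla reporter responsive to PPARg.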

[4] = molecular target: Peroxisome proliferator-activated receptor gamma (Homo sapiens) (UniProt P37231); assay: qHTS assay to identify small molecule antagonists of the peroxisome proliferator-activated receptor gamma (PPARg) signaling pathway (AID 743191; calls by dose curve; further: series mostly up to about 63 µM; nearly all actives have a fitted effect of over 30% in size)
Method in brief: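 GeneBLAzer PPARg UAS-bla HEK293H cells carrying a UAS-driven beta-lactamase reporter were plated at 3000 cells/well, preincubated 5 h at 37C, then given compound for 17 h at 37C; LiveBLAzer B/G FRET substrate was read after 1 h at room temperature.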

[5] = qHTS assay for small molecule agonists of the antioxidant response element (ARE) signaling pathway (AID 743202; active means well fitted activation curve with a large enough effect in the signal ratio in the repeat runs, not every such curve was filed as active; the % refers to the signal ratio)
Method in brief: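 Read-out: LiveBLAzer B/G FRET substrate fluorescence after 2 h at room temperature, following 16 h compound treatment at 37 C of HepG2 cells carrying an ARE-driven beta-lactamase reporter.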

[6] = qHTS assay for small molecule agonists of the antioxidant response element (ARE) signaling pathway - cell viability counter screen (AID 743203; calls by dose curve; further: nearly all actives have a fitted effect of over 55% in size)
Method in brief: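 HepG2 cells carrying ARE-driven beta-lactamase; 2,000 cells/well; 5 hrs plating; compound pinned from DMSO; 16 hrs 37C/5% CO2; CellTiter-Glo added; 30 min RT; luminescence.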

[7] = qHTS assay for small molecule activators of the heat shock response signaling pathway - cell viability counter screen (AID 743209); further: nearly all actives have a fitted effect of over 50% in size
Method in brief: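 Luminescence from CellTiter-Glo, added after the beta-lactamase FRET read, gave the viability signal. Cells were HSE-bla HeLa treated with DMSO-dissolved compounds for 5 h at 37 C following overnight plating.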

[8] = qHTS assay for small molecule activators of the heat shock response signaling pathway (AID 743210; active means well fitted activation curve with a large enough effect in the signal ratio in the repeat runs, with a control signal flat, not every such curve was filed as active; the % refers to the signal ratio; further: series mostly up to about 63 µM)
Method in brief: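 HSE-bla HeLa cells (beta-lactamase reporter under heat shock response elements) were exposed to compounds for 5 h at 37 C, then loaded with LiveBLAzer B/G FRET substrate for 2.5 h at room temperature before fluorescence reading.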

[9] = qHTS assay to identify small molecule agonists of the peroxisome proliferator-activated receptor delta (PPARd) signaling pathway - cell viability counter screen (AID 743211); further: nearly all actives have a fitted effect of over 55% in size
Method in brief: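 PPARd-bla HEK293H cells (UAS-beta-lactamase reporter) were treated with compounds for 17 h at 37 C. Viability was then read in the same wells by CellTiter-Glo luminescence after 30 min at room temperature.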

[10] = molecular target: Peroxisome proliferator-activated receptor delta (Homo sapiens) (UniProt Q03181); assay: qHTS assay to identify small molecule agonists of the peroxisome proliferator-activated receptor delta (PPARd) signaling pathway (AID 743212; calls by dose curve)
Method in brief: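 GeneBLAzer PPARd UAS-bla HEK293H cells (beta-lactamase reporter under UAS control), plated and rested 5 h at 37 C, then exposed to compounds in DMSO at 37 C; LiveBLAzer B/G FRET substrate added, 2 h room temperature, fluorescence read.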

[11] = molecular target: Peroxisome proliferator-activated receptor delta (Homo sapiens) (UniProt Q03181); assay: qHTS assay to identify small molecule antagonists of the peroxisome proliferator-activated receptor delta (PPARd) signaling pathway (AID 743215; active means well fitted inhibition curve with a large enough effect in the signal ratio in the repeat runs, not every such curve was filed as active; the % refers to the signal ratio;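 further: cells stimulated with agonist L165041 at 300 nM final during compound exposure; series mostly up to about 62 µM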)
Method in brief: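 Read-out is beta-lactamase FRET fluorescence, measured 2 h after substrate addition at room temperature. Beforehand, UAS-bla HEK293H cells carrying the PPARd reporter were exposed to compounds with L165041 at 300 nM final for 17 h at 37 C.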

[12] = qHTS assay to identify small molecule agonists of the farnesoid-X-receptor (FXR) signaling pathway - cell viability counter screen (AID 743218); further: nearly all actives have a fitted effect of over 45% in size
Method in brief: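 HEK 293T FXR-bla cells; 5 h pre-incubation, 16 h compound exposure at 37 C; LiveBLAzer substrate 2 h RT, then CellTiter-Glo 30 min RT, luminescence.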

[13] = qHTS assay to identify small molecule antagonists of the farnesoid-X-receptor (FXR) signaling pathway - cell viability counter screen (AID 743221; active means well fitted cell-killing curve with a large enough effect in the repeat runs, not every such curve was filed as active; further: nearly all actives have a fitted effect of over 50% in size)
Method in brief: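 FXR-UAS-bla HEK 293T cells were treated with test compounds plus chenodeoxycholic acid (50 uM final) for 16 h at 37 C. Cell viability in the same wells was then read as CellTiter-Glo luminescence after 30 min at room temperature.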

[14] = qHTS assay to identify small molecule that activate the aryl hydrocarbon receptor (AhR) signaling pathway - cell viability counter screen (AID 743086);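 further: HepG2 liver cells carrying the AhR DRE luciferase reporter; series mostly up to about 70 µM; nearly all actives have a fitted effect of over 45% in size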
Method in brief: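 HepG2-AhR-luc (HG2L7.5c1) cells, 4000/well, were preincubated 5 h at 37C, exposed to compound in qHTS format for 24 hr at 37C, then given CellTiter-Fluor for 30 min; viability was read as fluorescence in the reporter wells.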

[15] = qHTS assay to identify small molecule antagonists of the peroxisome proliferator-activated receptor gamma (PPARg) signaling pathway - cell viability counter screen (AID 743194); details: Potency: co-treated with 50 nM rosiglitazone; further: nearly all actives have a fitted effect of over 55% in size
Method in brief: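 PPARg-UAS-bla HEK293H cells were plated, rested 5 h at 37 C, then treated with compounds plus rosiglitazone (50 nM final) for 17 h at 37 C; viability was then read by CellTiter-Glo luminescence after 30 min at room temperature.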

[16] = molecular target: Vitamin D3 receptor (Homo sapiens) (UniProt P11473); assay: qHTS assay to identify small molecule antagonists of the vitamin D receptor (VDR) signaling pathway (AID 743223; active means well fitted inhibition curve with a large enough effect in the signal ratio in the repeat runs, not every such curve was filed as active; the % refers to the signal ratio)
Method in brief: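 VDR-bla cells were plated, incubated 4 h at 37C, then given compound and 1alpha,25-dihydroxyvitamin D3 (3 nM final). After 16 h at 37C, LiveBLAzer B/G FRET substrate was added for 2 h at room temperature and fluorescence read.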

[17] = molecular target: Bile acid receptor (Homo sapiens) (UniProt Q96RI1); assay: qHTS assay to identify small molecule antagonists of the farnesoid-X-receptor (FXR) signaling pathway (AID 743217; active means well fitted inhibition curve with a large enough effect in the signal ratio in the repeat runs, not every such curve was filed as active; the % refers to the signal ratio)
Method in brief: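 HEK 293T FXR-UAS-bla, 5000 cells/well; compound + CDCA 50 uM final; 16 h, 37 °C; B/G FRET substrate 2 h RT; fluorescence.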

[18] = molecular target: Bile acid receptor (Homo sapiens) (UniProt Q96RI1); assay: qHTS assay to identify small molecule agonists of the farnesoid-X-receptor (FXR) signaling pathway (AID 743220; active means well fitted activation curve with a large enough effect in the signal ratio in the repeat runs, not every such curve was filed as active; the % refers to the signal ratio)
Method in brief: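 Beta-lactamase reporter under UAS control in GeneBLAzer FXR HEK 293T cells (5000/well) measured with LiveBLAzer FRET substrate after 2 h at room temperature. Compound exposure lasted 16 h at 37C.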

[19] = molecular target: Vitamin D3 receptor (Homo sapiens) (UniProt P11473); assay: qHTS assay to identify small molecule agonists of the vitamin D receptor (VDR) signaling pathway (AID 743222; calls by dose curve)
Method in brief: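 VDR-bla cells, 2,000/well; 4 h preincubation 37C; cpd (DMSO) 16 h; LiveBLAzer B/G substrate 2 h RT; fluorescence intensity read.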

[20] = qHTS assay to identify small molecule antagonists of the peroxisome proliferator-activated receptor delta (PPARd) signaling pathway - cell viability counter screen (AID 743213); further: nearly all actives have a fitted effect of over 50% in size
Method in brief: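 Same-well viability: cells pre-incubated 5 h, dosed with compound plus 300 nM L165041, kept 17 h at 37 C, FRET substrate 2 h RT, then CellTiter-Glo 30 min RT and luminescence.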

Measured: Potency

Peroxisome proliferator-activated receptor delta (Homo sapiens), sequence (Q03181 whole entry, looked up): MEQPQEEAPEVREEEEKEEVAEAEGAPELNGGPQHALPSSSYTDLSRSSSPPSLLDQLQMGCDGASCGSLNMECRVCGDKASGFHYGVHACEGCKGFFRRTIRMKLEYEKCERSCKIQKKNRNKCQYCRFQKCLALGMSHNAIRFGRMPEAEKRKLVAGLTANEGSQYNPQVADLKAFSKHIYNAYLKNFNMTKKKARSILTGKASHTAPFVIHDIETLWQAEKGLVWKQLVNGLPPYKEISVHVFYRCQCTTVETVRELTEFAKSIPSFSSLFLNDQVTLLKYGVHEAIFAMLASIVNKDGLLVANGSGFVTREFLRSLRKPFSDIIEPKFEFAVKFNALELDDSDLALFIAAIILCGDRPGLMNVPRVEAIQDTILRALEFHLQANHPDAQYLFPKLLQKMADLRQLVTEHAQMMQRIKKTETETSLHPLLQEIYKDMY
Aryl hydrocarbon receptor (Homo sapiens), sequence (P35869 whole entry, looked up): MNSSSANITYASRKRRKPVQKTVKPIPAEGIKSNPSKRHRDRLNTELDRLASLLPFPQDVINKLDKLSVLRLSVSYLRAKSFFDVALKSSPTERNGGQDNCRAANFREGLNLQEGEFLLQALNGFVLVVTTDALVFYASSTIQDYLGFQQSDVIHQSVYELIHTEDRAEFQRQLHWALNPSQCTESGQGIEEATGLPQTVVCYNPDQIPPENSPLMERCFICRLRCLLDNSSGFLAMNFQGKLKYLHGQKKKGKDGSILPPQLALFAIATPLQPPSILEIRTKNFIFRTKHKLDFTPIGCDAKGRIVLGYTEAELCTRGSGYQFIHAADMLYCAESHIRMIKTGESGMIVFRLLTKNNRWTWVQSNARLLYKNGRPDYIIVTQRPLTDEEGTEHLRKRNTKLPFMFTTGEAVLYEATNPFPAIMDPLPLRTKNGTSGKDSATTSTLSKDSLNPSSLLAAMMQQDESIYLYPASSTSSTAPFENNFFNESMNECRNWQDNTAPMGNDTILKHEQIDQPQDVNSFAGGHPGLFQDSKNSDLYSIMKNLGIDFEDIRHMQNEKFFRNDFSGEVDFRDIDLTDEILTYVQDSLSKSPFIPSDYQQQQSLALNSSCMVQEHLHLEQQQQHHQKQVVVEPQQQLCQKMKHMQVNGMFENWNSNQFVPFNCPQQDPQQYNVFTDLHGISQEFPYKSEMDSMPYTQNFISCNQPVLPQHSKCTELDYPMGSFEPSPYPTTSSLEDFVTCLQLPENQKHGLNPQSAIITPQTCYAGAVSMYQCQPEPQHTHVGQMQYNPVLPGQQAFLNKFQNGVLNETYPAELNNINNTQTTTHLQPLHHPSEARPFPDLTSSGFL
Bile acid receptor (Homo sapiens), sequence (Q96RI1 whole entry, looked up): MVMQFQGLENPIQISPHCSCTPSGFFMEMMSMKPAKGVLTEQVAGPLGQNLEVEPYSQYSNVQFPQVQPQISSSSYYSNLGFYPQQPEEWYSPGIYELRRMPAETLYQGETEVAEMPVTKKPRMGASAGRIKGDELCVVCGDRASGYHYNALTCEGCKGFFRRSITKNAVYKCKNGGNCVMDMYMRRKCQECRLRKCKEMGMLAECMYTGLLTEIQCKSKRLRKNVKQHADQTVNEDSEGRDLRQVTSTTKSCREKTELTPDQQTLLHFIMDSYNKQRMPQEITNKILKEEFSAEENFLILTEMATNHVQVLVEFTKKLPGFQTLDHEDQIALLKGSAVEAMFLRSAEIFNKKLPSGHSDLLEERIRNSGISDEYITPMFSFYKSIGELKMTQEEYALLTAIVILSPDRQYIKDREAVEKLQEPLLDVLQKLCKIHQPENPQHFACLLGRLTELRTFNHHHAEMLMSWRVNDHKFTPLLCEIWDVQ
Peroxisome proliferator-activated receptor gamma (Homo sapiens), sequence (P37231 whole entry, looked up): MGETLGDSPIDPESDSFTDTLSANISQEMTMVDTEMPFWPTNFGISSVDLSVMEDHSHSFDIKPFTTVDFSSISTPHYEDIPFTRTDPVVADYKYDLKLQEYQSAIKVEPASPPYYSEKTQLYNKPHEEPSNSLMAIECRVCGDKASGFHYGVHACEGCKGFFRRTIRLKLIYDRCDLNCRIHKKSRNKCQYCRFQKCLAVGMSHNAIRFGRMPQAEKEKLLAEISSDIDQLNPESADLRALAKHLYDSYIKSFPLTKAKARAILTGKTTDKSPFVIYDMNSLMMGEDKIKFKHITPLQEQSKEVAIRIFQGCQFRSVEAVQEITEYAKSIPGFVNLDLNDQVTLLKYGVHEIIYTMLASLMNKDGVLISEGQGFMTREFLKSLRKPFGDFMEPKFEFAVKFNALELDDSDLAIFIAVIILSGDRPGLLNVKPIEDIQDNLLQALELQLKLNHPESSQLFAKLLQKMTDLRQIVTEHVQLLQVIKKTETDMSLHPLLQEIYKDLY
Vitamin D3 receptor (Homo sapiens), sequence (P11473 whole entry, looked up): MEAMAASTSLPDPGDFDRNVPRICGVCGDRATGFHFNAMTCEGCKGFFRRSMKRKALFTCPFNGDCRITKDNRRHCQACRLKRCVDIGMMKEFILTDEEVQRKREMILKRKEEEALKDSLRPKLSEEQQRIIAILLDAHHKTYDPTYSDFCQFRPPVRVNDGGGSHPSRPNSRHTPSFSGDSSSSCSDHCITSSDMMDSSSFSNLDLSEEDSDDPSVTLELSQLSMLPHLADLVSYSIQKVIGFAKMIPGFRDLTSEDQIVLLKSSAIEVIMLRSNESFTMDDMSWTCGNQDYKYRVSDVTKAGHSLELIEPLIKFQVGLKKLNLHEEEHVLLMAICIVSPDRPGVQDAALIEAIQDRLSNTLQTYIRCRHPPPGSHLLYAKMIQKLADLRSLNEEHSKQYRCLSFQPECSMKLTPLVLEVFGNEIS

N#CN=C1SCCN1Cc1ccc(Cl)nc1
not listed: [14] | [15] | [16] | [17] | [18] | [19] | [20]
inactive: all other assays above

Cc1ccc(-c2nc3ccc(C)cn3c2CC(=O)N(C)C)cc1
not listed: [2] | [10] | [11] | [12] | [17] | [18] | [19] | [20]
inactive: all other assays above

CCCCCCCCBr
not listed: [3] | [4] | [10] | [11] | [20]
inactive: all other assays above

CCN(CCO)CCn1c(Cc2ccccc2)nc2c1c(=O)n(C)c(=O)n2C
not listed: [10] | [11] | [12] | [14] | [16] | [19]
inactive: all other assays above

O=C(NC(O)C(Cl)(Cl)Cl)NC(O)C(Cl)(Cl)Cl (stereo not drawn)
not listed: [3] | [4] | [10] | [11] | [17] | [18] | [20]
inactive: all other assays above

CCOC(=O)c1ncn2c1CN(C)C(=O)c1c(I)cccc1-2
not listed: [2] | [16]
inactive: all other assays above

CCOC(=O)C(SP(=S)(OC)OC)c1ccccc1 (stereo not drawn)
not listed: [2] | [10] | [11] | [12]
inactive: all other assays above

Cc1ccc2cc(C)ccc2c1
not listed: [3] | [4] | [10] | [11] | [14] | [16]
inactive: all other assays above

CS(=O)(=O)c1ccc(C(=O)C2C(=O)CCCC2=O)c(Cl)c1COCC(F)(F)F
not listed: [3] | [4] | [8] | [13] | [17] | [18] | [20]
inactive: all other assays above
